Assay outcomes as filed in PubChem.
Most compounds without a hit are left out; they make up all but 21% or so of the library.
Pf growth 96h – Primary qHTS for delayed death inhibitors of the malarial parasite plastid, 96 hour incubation. P. falciparum luciferase reporter growth, 96 h. Potency, µM (titrated, usually from 28.7 µM), inactives show at the top dose activity change, negative = inhibition, usual class: inhibitors. actives 6.9% (n = 320,000); also: potency is read from the fitted curve at half-maximal effect; % is scaled to controls: 0 for no effect and ±100 for the full control effect
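Parasite growth measured via integrated firefly luciferase reporter in P. falciparum. Infected erythrocytes at 2% hematocrit, 0.05% parasitemia final were treated 96 hours at 37 C under 5% CO2, and luminescence was read.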
Shiga inhibitor – A qHTS for Small Molecule Inhibitors of Shiga Toxin | Vero cells, Shiga toxin protein synthesis inhibition reporter | inhibition, % at 38.7 µM | actives 9.2% (n = 290,000) | AID 2315, 2010; in the data active = inhibition mostly above about 28%, no sharp cut-off; inactive = mostly below about 43%; also: 0% is about no effect
CHX counter – Cycloheximide Counterscreen for Small Molecule Inhibitors of Shiga Toxin; max response, %; actives 12% (n = 300,000); cell reporter, cycloheximide protein synthesis inhibition counterscreen; in the data active = max response mostly above about 13%, no sharp cut-off; inactive = mostly below about 14%; also: read at 38.3 µM for the half of the compounds with a filed dose; 0% is about no effect
Pf growth 48h – Primary qHTS for delayed death inhibitors of the malarial parasite plastid, 48 hour incubation; Potency, µM (series often up to 28.7 µM), for inactives: at the top dose activity change, negative = inhibition, usual class: inhibitors; P. falciparum luciferase growth in erythrocytes, 48 h; AID 504832, 2011; actives 5.9% (n = 310,000); also: potency is read from the fitted curve at half-maximal effect; % is scaled to controls: 0 for no effect and ±100 for the full control effect
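Parasite viability was followed by luminescence of a genomically integrated firefly luciferase. Cultures held 0.1% parasitemia at 2% hematocrit (final), incubated under 5% CO2 at 37 C.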
NS1 function inh – qHTS Assay for Inhibitors of Influenza NS1 Protein Function. actives 0.4% (n = 270,000). Potency, µM (series often up to 46.1 µM), for the others: top-dose activity, positive = more growth; calls by dose curve; also: potency is read from the fitted curve at half-maximal effect; actives are rising curves; nearly all actives have a fitted effect of over 50% in size
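Compounds were scored for reversing the slow growth caused by influenza A NS1 in S. cerevisiae, measured by optical density at 600 nm. Assay medium contained 2% galactose at pH 6.0; NS1-free yeast of the same strain were the positive control.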
Giardia FBPA inh – qHTS Assay for Inhibitors of Fructose-1,6-bisphosphate Aldolase from Giardia Lamblia; A8B2U2; purified Giardia FBPA; Potency, µM (top dose mostly 59.6 µM), inactives show at the top dose activity, negative = inhibition, actives largely listed as inhibitors; actives 0.71% (n = 290,000); also: potency is read from the fitted curve at half-maximal effect; % is scaled to controls: 0 for no effect and ±100 for the full control effect; nearly all actives have a fitted effect of over 55% in size
Target sequence (A8B2U2 whole entry, looked up): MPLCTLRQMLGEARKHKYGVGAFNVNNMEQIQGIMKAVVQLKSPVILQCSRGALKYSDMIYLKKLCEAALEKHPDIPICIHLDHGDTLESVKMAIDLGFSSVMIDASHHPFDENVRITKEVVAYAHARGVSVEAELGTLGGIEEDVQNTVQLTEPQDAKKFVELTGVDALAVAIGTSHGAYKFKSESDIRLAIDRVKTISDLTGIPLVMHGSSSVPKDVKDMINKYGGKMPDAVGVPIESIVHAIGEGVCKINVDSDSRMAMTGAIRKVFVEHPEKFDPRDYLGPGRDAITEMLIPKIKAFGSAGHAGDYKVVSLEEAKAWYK
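Giardia FBPA (40 nM reagent) was preincubated 10 min at RT with compound (up to 57.5 uM final), then substrate plus GAPDH/TPI/NAD/arsenate coupling system with diaphorase/resazurin was added; resorufin fluorescence (525/598 nm) was read after 20 min.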
An asterisk follows results filed as active; i = inactive; u = inconclusive; x = no result shown; [ ] = another dose, or the depositor's remark. Unless noted, calls follow the shape of the dose curve; as a rule, active = well fitted curve in the direction sought with a large enough effect; inconclusive = small, poorly fitted or top-dose-only effect, or another doubt; inactive = no such curve, though single readings can be large; an effect the other way counts as inactive or inconclusive.

SMILES	Pf growth 96h	Shiga inhibitor	CHX counter	Pf growth 48h	NS1 function inh	Giardia FBPA inh
O=c1[nH]c(=O)n(Cc2ccc(F)cc2)c(O)c1C=Nc1ccc(Cl)cc1	-1%	17	2	0%	x	1%
O=[N+]([O-])c1ccc(Oc2cnc3ccccc3n2)cc1	35%	84	30	28%	x	-1%
FC(F)(F)c1ccc(CSc2ccccn2)cc1	12%	53*	19*	19%	-1%	-3%
CCCc1nn(C)c(C(=O)Nc2ccc(Cl)cc2)c1Cl	2%	43	25*	11%	-5%	4%
CC(C)(C)C(=O)NC(=S)NNC(=O)c1ccc(Cl)cc1Cl	u	30	3	u	x	12%
CC1=Nc2cc(C(=O)NCCN3CCOCC3)ccc2Sc2c(C)ccc(C)c21	12µM*	-13	-6	u	-2%	5%
COC(=O)c1ccc2c(c1)C(C)(C)C(/C=C/c1ccc(OC)c(OC)c1OC)=[N+]2C	2.3µM*	-28	-11	2.3µM*	-9%	x
O=C(Cc1ccc(Br)cc1)c1ccc(O)cc1O	x	186*	49*	71%	-239%	11%
CCOc1ccc(CN2CCCC(N3CCN(c4ccc(OC)cc4)CC3)C2)cc1 (stereo unspecified)	u	-3	1	u	29%	10%
COCC(C)NC(=O)c1cc2c(ccc3ccccc32)oc1=O (stereo unspecified)	125%	22*	24*	-4%	-3%	0%
CC(Sc1nc2ccccc2c(=O)n1C)C(=O)Nc1ccc2c(c1)OCCO2 (stereo unspecified)	0.17µM*	x	x	0.15µM*	x	x
Cc1c2c(n3c(nc4ccccc43)c1C#N)N(Cc1ccccn1)CC2	x	x	x	x	15%	x
Cc1ccc(CN2CCN(CC(=O)N/N=C/c3ccccc3F)CC2)cc1	167%	118*	37*	113%	3%	6%
CCOc1nc(-c2ccccc2)ccc1-c1noc(-c2cccnc2)n1	x	x	x	x	-1%	x
CC(C)Oc1ccc(C2CC(=O)NC2=O)cc1 (stereo unspecified)	4.1µM*	-11	12	24%	12%	4%
Cc1c(C(=O)N(CCC#N)c2ccccc2)sc2nc3n(c(=O)c12)CCCC3	68%	1	1	-2%	-7%	4%
O=C(c1ccco1)N1CCC[C@@]2(CCN(Cc3ccccc3)C2)C1	x	x	x	x	x	-3%
COc1ccc(S(=O)(=O)NC2CC(=O)N(c3ccccc3)C2)cc1C (stereo unspecified)	56%	x	x	17%	x	x
COc1ccc(-c2c[n+](CC(=O)c3ccccc3)c3n2CCCCC3)cc1	u	14	-3	u	0%	0%
Cc1nnc(N/N=C/c2ccccc2C(F)(F)F)n1N	83%	16	7	6%	-2%	u
COc1ccc(NC2=NCCC2)cc1	9%	-17	-1	u	u	-2%
CCc1nnc(NC(=O)CCC(=O)NC2CC2)s1	-4%	8	9	0%	-3%	x
CCOC(=O)N1C(=O)C2(CCCCC2)N(c2ccccc2Cl)C1=S	-4%	13	3	3%	-51%	-10%
O=C(COC(=O)c1ccc2ncsc2c1)Nc1ccccc1Br	10%	x	x	60%	x	x
Cc1ccccc1NS(=O)(=O)c1ccc(-c2ccc(=O)[nH]n2)o1	13µM*	-8	-7	2%	-2%	-4%
SMILES	Pf growth 96h	Shiga inhibitor	CHX counter	Pf growth 48h	NS1 function inh	Giardia FBPA inh
COc1ccc(-c2csc(NC3=NCCCCC3)n2)cc1	35%	108*	33*	43%	6%	-16%
COc1ccc(OCc2cc(C(=O)NCC(C)Oc3cccnc3)no2)c(Cl)c1 (stereo unspecified)	28%	43*	32*	-17%	-49%	x
COCC1CCCCN1C(=O)c1ccc2nc(Cc3ccc(OC)c(OC)c3)oc2c1 (stereo unspecified)	9%	18	12*	u	-7%	x
NC(=O)c1c(/N=C/c2cccnc2)sc2c1CCCC2	45%	47*	25*	0%	-6%	-7%
Cc1cc(C(F)F)nn1CC(=O)NC1C(=O)N2C(C(=O)O)=C(CSc3nnnn3C)CSC12 (stereo unspecified)	34%	16	-5	-12%	x	u
CN(C)/C=C/c1oc2ccc(O)cc2c1[N+](=O)[O-]	39%	146*	37	54%	x	-7%
Cc1cccc(-n2ncc3c(Nc4c(C)n(C)n(-c5ccccc5)c4=O)ncnc32)c1	176%	-12	-1	u	0%	6%
COc1cc2nc(SCC(N)=O)n(CCC3=CCCCC3)c(=O)c2cc1OC	13µM*	-4	-6	-12%	-2%	0%
COCCN(CCOC)C(=O)c1ccc(SCc2ccc(C)cc2)c([N+](=O)[O-])c1	u	-4	5	-3%	x	-7%
CCC(C)C(=O)N1c2ccccc2C(=C2SC(C(=O)OC)=C(C(=O)OC)S2)C(=S)C1(C)C (stereo unspecified)	u	21	9	9.3µM*	-14%	-14%
Cc1csc(=NC(=O)c2ccccc2)n1C	i	83*	50*	i	-10%	5%
COc1ccc2ccc(OC)c(/C=N/n3cnnc3)c2c1	-30%	x	-2	2%	-33%	-12%
COc1cc(/C=N/N2C(=O)C3C4C=CC(CC4)C3C2=O)ccc1O (stereo unspecified)	u	57*	42	18%	x	3%
O=C(CNC(=O)c1ccc([N+](=O)[O-])cc1)N/N=C/c1c[nH]c2ccccc12	1%	-11	-2	10%	0%	1%
CCC(COC(=O)c1cc(OC)c(OC)c(OC)c1)(c1ccccc1)N(C)C (stereo unspecified)	u	-7	2	15µM*	7%	-4%
N#Cc1ccccc1CSc1nc2ccc(NC(=O)c3ccccc3C(=O)O)cc2s1	-1%	79*	27*	32%	9%	2%
CC1C2CCC3C4CC=C5CC(N(C)C)CC[C@@]5(C)C4CC[C@@]32CN1C (stereo partly specified)	u	x	x	15µM*	x	3%
Brc1cccc(-c2n[nH]c(-c3ccccc3)n2)c1	x	146*	64*	236%	-110%	-11%
O=C(Nc1cccc(-c2cn3cccnc3n2)c1)c1ccc(Br)o1	6%	-5	2	-28%	-2%	1%
COc1ccccc1/C=N/NC(=O)c1c(-c2ccccc2)noc1C	2.1µM*	-7	-7	-15%	3%	-24%
